Structures are written as SMILES. Among all 30,000 compounds or so, about 580 (1.9%) were called active. Rule as the data show it: active = inhibition above about 43%; inactive = the rest. For the sample, actives were picked, then their nearest neighbours and some compounds at random.

The values below come from PubChem BioAssay AID1259251 (The Scripps Research Institute Molecular Screening Center, 2017).

Serine/threonine-protein kinase ULK1 (Homo sapiens), sequence (O75385 whole entry, looked up): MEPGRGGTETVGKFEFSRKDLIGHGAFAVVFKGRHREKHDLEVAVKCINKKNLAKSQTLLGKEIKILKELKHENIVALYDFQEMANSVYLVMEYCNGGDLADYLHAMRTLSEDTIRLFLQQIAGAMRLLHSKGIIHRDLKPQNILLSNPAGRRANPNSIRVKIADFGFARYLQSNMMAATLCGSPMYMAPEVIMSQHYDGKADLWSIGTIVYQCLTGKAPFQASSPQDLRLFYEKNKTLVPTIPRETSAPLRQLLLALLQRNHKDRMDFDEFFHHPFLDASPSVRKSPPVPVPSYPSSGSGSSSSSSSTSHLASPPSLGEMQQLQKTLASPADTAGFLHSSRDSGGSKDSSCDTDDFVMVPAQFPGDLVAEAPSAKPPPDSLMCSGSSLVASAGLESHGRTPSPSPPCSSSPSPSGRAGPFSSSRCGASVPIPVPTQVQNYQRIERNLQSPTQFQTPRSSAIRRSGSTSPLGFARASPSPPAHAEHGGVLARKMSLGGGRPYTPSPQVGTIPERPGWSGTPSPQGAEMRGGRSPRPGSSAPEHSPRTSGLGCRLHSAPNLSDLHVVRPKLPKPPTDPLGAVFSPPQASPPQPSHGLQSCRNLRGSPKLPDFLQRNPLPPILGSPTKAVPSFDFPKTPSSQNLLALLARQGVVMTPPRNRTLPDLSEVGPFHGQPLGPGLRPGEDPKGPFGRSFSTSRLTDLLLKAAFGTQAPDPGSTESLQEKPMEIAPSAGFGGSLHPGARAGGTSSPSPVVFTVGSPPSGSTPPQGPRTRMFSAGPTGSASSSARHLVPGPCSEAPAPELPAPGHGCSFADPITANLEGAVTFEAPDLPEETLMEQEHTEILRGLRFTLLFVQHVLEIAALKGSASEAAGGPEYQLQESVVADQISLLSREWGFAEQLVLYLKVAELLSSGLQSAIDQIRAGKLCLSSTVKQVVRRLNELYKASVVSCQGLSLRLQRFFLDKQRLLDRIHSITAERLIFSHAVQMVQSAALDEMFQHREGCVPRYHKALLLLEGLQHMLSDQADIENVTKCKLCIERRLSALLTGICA

The assay concerns the target Serine/threonine-protein kinase ULK1 (Homo sapiens) (UniProt O75385). Kind of assay: inhibition of human autophagy kinase ULK1 – biochemical, AlphaScreen, primary screen (AID 1259251).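 Also: 0% = median of compound wells and 100% = no enzyme.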 The following applies: AlphaScreen Atg13 phosphorylation by ULK1, luminescence; at 5.96 µM; hits give high values.
The term inhibition denotes the drop in the measured response relative to a control, in per cent. As to `O=C(NCc1cccnc1)c1ccnc(NCc2cccnc2)c1`, the inhibition was 8.32% (inactive).
For the molecule `COc1cc2nc(Nc3nccc4ccccc34)nc(NCc3cccc(C(F)(F)F)c3)c2cc1OC`, the inhibition is -3.82% (inactive).
In the case of `O=C(Nc1ccc(N2CCOCC2)cc1)c1csc(Nc2ccc(-n3ccnc3)cc2)n1`, the inhibition was 47.9% (active).
Consider `COc1ccc(C(N)c2nc3ccc(-c4cn[nH]c4)cc3c(=O)[nH]2)cc1` (stereo unspecified), for which the inhibition is 16% (inactive).
For the molecule `O=C(Nc1ccc2[nH]ncc2c1)C1CCN(C(=O)[C@@H](O)c2ccccc2Cl)CC1`, the inhibition is 2.37% (inactive).
For the molecule `CNC(=O)c1ccccc1Nc1ccnc(Nc2ccc(N3CCOCC3)cc2)c1`, the inhibition is 6.96% (inactive).
On to `COc1cc2nc(-c3cccc(N)c3)nc(NCCN3CCOCC3)c2cc1OC`, for which the inhibition is -4.6% (inactive).
Turning to `N#Cc1cccc(C[C@H](N)c2nc3ccc(-c4ccncc4)cc3[nH]2)c1`, the inhibition is 7.99% (inactive).
For `COC1CCN(c2ncn(-c3ccc(Nc4nccc(-c5cncc(N6CCOCC6)c5)n4)cc3)n2)CC1`, the inhibition is -6.75% (inactive).
For the molecule `CC(C)n1c(N2CCOCC2)nc2c(NCc3ccccc3)ncnc21`, the inhibition was -2.96% (inactive).
Consider `CC(C)N(CCNC(=O)C1CCN(c2ccc(Nc3ccccc3)nn2)CC1)C(C)C`, for which the inhibition is 0.63% (inactive).
For the molecule `OCCNc1nc(Nc2ccc3ncccc3c2)nc2nc[nH]c12`, the inhibition was 62.7% (active).
Next, `O=C(NC1CCN(Cc2ccccc2)CC1)c1ccc(-c2ccccc2)s1`: -15.1% (inactive); `Cc1cnnn1-c1ccc(Nc2nccc(-c3cc(C#N)cc(N4CCOCC4)c3)n2)cc1`: 14.1% (inactive); `CC(C)c1nc2ccc(-c3ccnn3C)cc2c(=O)[nH]1`: -1.76% (inactive).
Regarding `CC(C)NC(=O)c1cccc(NC(=O)Nc2ccc(-c3ccnc(N)n3)cc2)c1`, the inhibition was 1.02% (inactive).
In the case of `Cn1cc(-c2cc(Nc3ccc(-n4cnc(N5CCC(O)CC5)n4)cc3)ncc2Cl)cn1` it was -17% (inactive).
Take `CCN(CC)C(=O)C1CCCN(c2cc(Nc3ccccc3)nc(N)n2)C1` (stereo unspecified): the inhibition is 13.1% (inactive).
In the case of `CNC(=O)c1ccccc1Nc1cc(NC(=O)C(F)(F)c2ccccc2)ncc1C(F)(F)F` it was 61.2% (active).
In the case of `COc1ccc(-c2nc3ncnc(NCCc4ccc(O)cc4)c3[nH]2)cn1` it was -9.33% (inactive); in that of `Cc1cnc(CNc2cc(-c3ccccc3F)nc(C)n2)nc1`, 3.69% (inactive).
As for `COc1cccc(CN(CC2CC2)C(=O)Nc2ccc(-c3cn[nH]c3)cc2OC)c1`, the inhibition is -27.8% (inactive).
In the case of `COc1cc(Nc2cc(NC3CC3)ncn2)cc(OC)c1OC` it was -5.2% (inactive); in that of `O=C1CCCN1CCn1cnc2c(NCc3cccc(C(F)(F)F)c3)nc(Nc3nccc4ccccc34)nc21`, -5.58% (inactive).
Next, `Cc1cnc(Nc2ccc(N3CCOCC3)cc2)nc1Nc1ccccc1-c1ncn[nH]1`: 70.3% (active); `O=C(NCc1nc2ccccc2[nH]1)c1cccc(Nc2ncccn2)n1`: 10.3% (inactive); `CNC(=O)c1cc(F)ccc1Nc1cc(Nc2ccc3[nH]ncc3c2)ncc1C(F)(F)F`: 78.3% (active).
On to `CC(C)n1c(-c2ccc(C(N)=O)cc2)nc2c(NCCN3CCOCC3)ncnc21`, for which the inhibition is -4.64% (inactive).
Turning to `O=C1CCCN1CCn1cnc2c(Nc3ccc(N4CCOCC4)cc3)nc(NCc3ccc4c(c3)OCO4)nc21`, the inhibition was 11.6% (inactive).
Regarding `O=C(NC1CCN(Cc2ccccc2)CC1)c1cccc(-c2cccs2)n1`, the inhibition was -5.23% (inactive).
In the case of `OCCNc1nc(Nc2ccccn2)nc2nc[nH]c12` it was 8.19% (inactive); in that of `COc1cc(Nc2nc(NCc3cccc(C(F)(F)F)c3)c3[nH]cnc3n2)cc(OC)c1OC`, 47.7% (active).
For the molecule `O=C(NCCCN1CCCC1=O)c1cccc(Cl)n1`, the inhibition is 10.3% (inactive).
On to `c1ccc(CN2CCC(Nc3nc(-c4ccccc4)nc4c3ncn4C3CCCCC3)CC2)cc1`, for which the inhibition is -30.6% (inactive).
Take `CNC(=O)c1ccccc1Nc1nc(Nc2ccc(N3CCOCC3)cc2OC)ncc1Cl`: the inhibition was 77.3% (active).
In the case of `c1ccc(CN2CCC(Nc3nc(NCCOc4ccccc4)c4[nH]cnc4n3)CC2)cc1`, the inhibition was -28% (inactive).
As for `O=C(NCc1cccc(C(F)(F)F)c1)c1cnc(NCCCN2CCCC2=O)s1`, the inhibition is -7.22% (inactive).
Next, `c1cc2c(cc1CNc1nc(Nc3ccc(N4CCOCC4)cc3)c3ncn(C4CCCCC4)c3n1)OCO2`: 56.2% (active); `Cc1nn(C)c(C)c1-c1nc2ccc(C(=O)NCCO)cc2s1`: 1.9% (inactive); `O=C(NCCCN1CCCC1=O)C1CCN(c2ccc(Nc3ccc4ncccc4c3)nn2)CC1`: 7.45% (inactive).
`CNC(=O)c1ccccc1Nc1cc(Nc2ccc(C(=O)N(C)C)cc2)ncc1C(F)(F)F`: the inhibition is 86.4% (active).
Regarding `COc1ccc(C2=NC(C)(C)NC(c3ccccc3O)C2)cc1` (stereo unspecified), the inhibition was 22.6% (inactive).
In the case of `COc1ccc(CCNc2cc(NC3CCN(Cc4ccccc4)CC3)ncn2)cc1`, the inhibition is -6.44% (inactive).
Turning to `O=C(NCc1cccc(NC(=O)C2CC2)c1)Nc1ccc(-c2cn[nH]c2)cc1`, the inhibition was 6.93% (inactive).
Turning to `O=C(Nc1ccc2[nH]ncc2c1)[C@@H]1C[C@H](O)CN1C(=O)Cc1ccc(Br)cc1`, the inhibition was 5.62% (inactive).
On to `COc1ccc(CCNc2cc(-c3csc4ccccc34)ncn2)cc1`, for which the inhibition is -12% (inactive).
As for `CCCN1CCc2c(sc(N)c2C(=O)OC)C1`, the inhibition is 7.44% (inactive).
In the case of `c1ccc(CN2CCC(Nc3nc(NCc4ccc5c(c4)OCO5)nc4c3ncn4C3CCCCC3)CC2)cc1`, the inhibition was 1.3% (inactive).
Regarding `COc1ccc2c(c1)CC(C(=O)Nc1ccc(-c3cn[nH]c3)cc1OCCN(C)C)CO2` (stereo unspecified), the inhibition is 7.42% (inactive).
As for `COC(c1ccccc1)(c1ccccc1)C(Oc1nc(C)cc(C)n1)C(=O)O` (stereo unspecified), the inhibition is 5.25% (inactive).
Regarding `CC(NC(=O)C(C(=O)c1ccccc1)n1ccccc1=O)c1ccccc1` (stereo unspecified), the inhibition was 1.21% (inactive).
As to `CN(C)c1cc(F)cc(-c2ccnc(Nc3ccc(-n4cnc(N5CCOCC5)n4)cc3)n2)c1`, the inhibition was -12.3% (inactive).
For the molecule `C[C@@H](CN)Oc1ncccc1C(=O)Nc1ccc2[nH]ncc2c1`, the inhibition is 0.92% (inactive).
For `CCCNc1nc(NCc2cccnc2)nc2c1ncn2Cc1ccc(C(F)(F)F)cc1`, the inhibition is -9.26% (inactive).
In the case of `CC[C@H]1OC(=O)[C@H](C)C(=O)[C@H](C)[C@@H](O[C@@H]2O[C@H](C)C[C@H](N(C)C)[C@H]2O)[C@](C)(OC)C[C@@H](C)C(=O)[C@H](C)[C@@H]2N(CCCCn3cnc(-c4cccnc4)c3)C(=O)OC21C` (stereo partly specified) it was -2.96% (inactive); in that of `c1ccc(Oc2cc(NC3CC3)ncn2)cc1`, 4.64% (inactive).
